# Only some compounds are listed: those with a hit (about 4.2% of all), similar ones and a draw of the others.
# ssDAF12 agonist – S. stercoralis DAF-12 nuclear receptor activators, primary screen, cell-based, luminescence, HEK293, GRIP1 co-expression, lit1-tk-luc; Nuclear hormone receptor DAF-12 (Strongyloides stercoralis); HEK293 ssDAF-12/GRIP1 lit1-tk-luc reporter; % of 3 µM dafachronic acid response; activation, % at 6.8 µM; hit rate 1% among 370,000; AID 652126, 2013;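 active = activation above the mean over all tested compounds plus 3 SD, cut at about 0.9% in these data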;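 also: 0% = DMSO-only wells and 100% = 3 µM delta7-dafachronic acid wells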
# hcDAF12 agonist – H. contortus DAF-12 nuclear receptor activators, primary screen, cell-based, luminescence, HEK293, lit1-tk-luc reporter; HEK293 hcDAF-12 lit1-tk-luc reporter; 0% DMSO, 100% Δ7-dafachronic acid; activation, % at 6.8 µM; hit rate 1.4% among 370,000; AID 652067, 2013;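 active = activation above the mean of all tested compounds plus 3 SD, cut at about 5.5% in these data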;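 also: 100% = response to 3 µM Δ7-dafachronic acid high control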
# hgDAF12 agonist – H. glycines DAF-12 receptor agonists, primary screen, cell-based, luminescence, HEK293, GAL4 fusion, UAS-luciferase; hit rate 1.8% among 370,000; HEK293 GAL4-hgDAF12 UAS-luciferase reporter, agonist luminescence; normalized to butyrate control; activation, % at 6.8 µM; Nuclear hormone receptor DAF-12 (Heterodera glycines), GAL4 fusion; AID 687014, 2013;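 active = activation above a cutoff set at the mean of all screened compounds plus 3 SD, cut at about 10% in these data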;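 also: 0% = DMSO wells and 100% = sodium butyrate wells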
# DAX1 StAR inh – DAX1 (NR0B1) inhibitors on StAR promoter, primary screen, cell-based, luminescence, SF-1 (NR5A1), full-length DAX-1; HEK293T StAR-luciferase reporter, SF-1/DAX-1 repression relief; inhibition, % at 6.8 µM; AID 652010, 2013; hit rate 1.1% among 370,000;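 active = inhibition above the mean over all tested compounds plus 3 SD, cut at about 3.6% in these data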;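 also: 0% = DAX-1 cells with DMSO and 100% = cells lacking DAX-1 with DMSO; higher inhibition means more luminescence from relief of DAX-1 repression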
# Wnt bcat act – Wnt/beta-catenin pathway activators, primary screen, cell-based, plate reader, single point | Wnt/beta-catenin reporter cell assay, activator | AID 743398, 2014 | activation, % at 9.35 µM | hit rate 1.2% among 300,000; in the data active = activation above about 30%, passing the limit was not always enough;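 also: 0% = neutral control wells and 100% = positive control wells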
# esBAF inh – Bmi1 luciferase reporter increase in mESCs, primary screen, esBAF inhibitor project, mouse ES cells, Bmi1 luciferase knock-in, single point. 24 h; 100% = twice the neutral-well signal. reporter increase, % at 12.5 µM. hit rate 2% among 350,000; in the data active = activation above about 40%;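 also: 0% = median of the plate's neutral control wells and 100% = double that signal; a rise in the Bmi1 reporter signal indicates esBAF inhibition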
# DAX1 conf – DAX1 (NR0B1) inhibitors relieving SF-1 repression, confirmation, cell-based, luminescence, HEK293T, full-length DAX-1, SF-1 activated StAR promoter; inhibition, % at 6.8 µM; hit rate 87% among 2,400; HEK293T StAR-promoter luciferase reporter, SF-1/DAX-1 repression; shares compounds with DAX1 StAR inh;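 active = inhibition above the average of every tested compound plus 3 SD, cut at about 3.8% in these data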;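 also: 0% = DAX-1 cells with DMSO and 100% = no DAX-1 control cells with DMSO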
# Target sequence (P51843 whole entry, looked up): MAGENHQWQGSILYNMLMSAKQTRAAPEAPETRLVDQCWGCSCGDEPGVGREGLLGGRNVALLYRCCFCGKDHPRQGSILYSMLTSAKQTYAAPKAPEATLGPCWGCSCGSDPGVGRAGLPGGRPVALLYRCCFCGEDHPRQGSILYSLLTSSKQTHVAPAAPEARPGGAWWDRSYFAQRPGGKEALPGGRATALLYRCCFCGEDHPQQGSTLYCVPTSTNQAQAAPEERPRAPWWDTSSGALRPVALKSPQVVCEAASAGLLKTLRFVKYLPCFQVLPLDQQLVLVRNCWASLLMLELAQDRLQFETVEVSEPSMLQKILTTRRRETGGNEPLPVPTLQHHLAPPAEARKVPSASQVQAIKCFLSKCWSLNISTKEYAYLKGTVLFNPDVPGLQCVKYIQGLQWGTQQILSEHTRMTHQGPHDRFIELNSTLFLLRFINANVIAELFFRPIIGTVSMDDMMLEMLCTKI
# SF1 mutant ctr – StAR reporter signal changes without DAX1, counter-screen for DAX1 inhibitor project, cell-based, luminescence, AF-2 mutant SF-1, transactivation; HEK293 StAR-luciferase, SF-1 AF2 mutant; hit rate 78% among 2,400; inhibition, % at 6.8 µM; shares compounds with DAX1 StAR inh;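 active = inhibition above the mean of all tested compounds plus 3 SD, cut at about 3% in these data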;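 also: 0% = DAX-1 transfected cells with DMSO and 100% = cells without DAX-1 with DMSO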
# LXR ag – LXR agonists, Gal4 luciferase reporter, confirmation, counter-screen for hcDAF-12 agonist project, cell-based, luminescence, HEK293, H. contortus campaign; shares compounds with hcDAF12 agonist; HEK293 Gal4-LXR tk-luc reporter, 24 h; normalized: DMSO 0%, positive control 100%; activation, % at 6.8 µM; 3,400 tested, under 10 active; AID 743027, 2013;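 active = mean percent activation of the reporter above a cutoff set as the average over tested compounds plus their standard deviation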
# hcDAF12 conf – H. contortus DAF-12 receptor agonists, confirmation, cell-based, luminescence, HEK293, lit1-tk-luc, triplicate; HEK293 hcDAF-12 lit1-tk-luc reporter; % of Δ7-dafachronic acid response; hit rate 61% among 3,400; shares compounds with hcDAF12 agonist; activation, % at 6.8 µM;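 active = mean activation across triplicate tests above the threshold derived from the earlier primary screen, cut at about 5.5% in these data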;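 also: 0% = DMSO only wells and 100% = 3 µM Δ7-dafachronic acid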
# hgDAF12 ag – H. glycines DAF-12 receptor agonists, confirmation, cell-based, luminescence, HEK293, GAL4-LBD fusion. HEK293 GAL4-hgDAF12 luciferase reporter, agonist mode; percent of butyrate response. shares compounds with hgDAF12 agonist. activation, % at 6.8 µM. hit rate 80% among 3,300;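 active = mean activation over triplicate wells above the hit cutoff derived from the earlier primary screen, cut at about 11% in these data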;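 also: 0% = DMSO low control and 100% = 2 mM sodium butyrate high control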
# LXR ag 2 – LXR agonists, Gal4 luciferase reporter, confirmation, counter-screen for hgDAF-12 agonist project, cell-based, luminescence, HEK293, H. glycines campaign. shares compounds with hgDAF12 agonist. 24 h. activation, % at 6.8 µM. 3,300 tested, under 10 active. AID 743051, 2013;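 active = mean activation of the triplicate above a set limit carried over from the primary screen, none filed active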
# Active calls of the source: *; · = no result shown.
SMILES,ssDAF12 agonist,hcDAF12 agonist,hgDAF12 agonist,DAX1 StAR inh,Wnt bcat act,esBAF inh,DAX1 conf,SF1 mutant ctr,LXR ag,hcDAF12 conf,hgDAF12 ag,LXR ag 2
COc1cccc(C(=O)/C=C2\Sc3ccccc3N2C)c1,2.6*,13.0*,28.2*,5.4*,16.7,45.0*,11.4*,10.0*,1.7,9.1*,21.6*,1.0
O=C(Nc1nc2cc3c(cc2s1)OCCO3)C1CCCCC1,0.8,4.4,13.3*,14.7*,54.5*,-15.3,11.6*,4.4*,·,·,15.1*,1.0
Nc1ccccc1C(=O)NNC1=C(C(=O)C(F)(F)F)CCC1,-0.2,9.2*,17.4*,7.2*,68.5*,·,13.1*,6.5*,-0.1,0.7,18.0*,0.3
CC1CCN(S(=O)(=O)c2cccc(C(=O)NCc3cccs3)c2)CC1,-0.9,-2.2,1.0,-0.3,·,-8.5,·,·,·,·,·,·
O=C(/C=C/Nc1ccccc1F)c1ccc(Br)cc1,1.5*,12.3*,16.6*,5.2*,46.0*,·,13.8*,8.4*,2.3,13.6*,22.6*,1.4
Cn1cccc1C(=O)OCC(=O)c1c[nH]c2ccccc12,0.4,10.6*,13.8*,4.7*,-2.3,·,16.0*,8.1*,1.4,6.3*,13.8*,0.8
CC(=O)Nc1sc(C)c(C)c1C(=O)OCC(=O)NCc1ccccc1,-0.7,0.3,1.9,2.9,2.8,5.2,·,·,·,·,·,·
N#C/C(=N/Nc1ccc([N+](=O)[O-])cc1)C(=N)N1CCCCC1,1.6*,6.4*,19.8*,5.5*,·,·,8.2*,3.2*,·,·,21.2*,0.7
O=c1c2ccccc2nc2n1CCc1c-2[nH]c2ccccc12,3.6*,13.0*,25.2*,7.8*,40.7*,27.5,19.0*,11.7*,2.0,13.9*,23.6*,1.2
O=C(NCC[C@H]1CC[C@@H](NC(=O)c2ccccc2F)[C@@H](CO)O1)c1ccc2c(c1)OCO2,·,·,·,·,·,1.6,·,·,·,·,·,·
COCC(=O)Nc1c(C(=O)Nc2ccc3c(c2)OCCO3)oc2ccccc12,-0.5,3.5,17.0*,4.6*,18.2,9.1,8.6*,5.9*,·,·,17.7*,0.9
CCOCc1nnc(NC(=O)c2ccco2)s1,-0.4,-2.0,0.2,0.0,2.9,6.7,·,·,·,·,·,·
COc1ccccc1OCC(=O)Nc1ncc(C)s1,0.3,4.7,17.4*,10.4*,36.1*,9.5,8.5*,6.7*,·,·,14.9*,0.9
Cc1noc(C)c1S(=O)(=O)Nc1ccc2c(c1)C(=O)N([C@@H](C)CO)C[C@@H](C)[C@@H](CN(C)S(C)(=O)=O)O2,·,·,·,·,·,4.5,·,·,·,·,·,·
COCC(=O)Nc1ccc2c(c1)C(=O)N(C)C[C@H](OC)[C@@H](C)CN(Cc1cccc(F)c1)[C@@H](C)CO2,·,·,·,·,·,-2.6,·,·,·,·,·,·
Cc1ccc(C2=NN3C(C2)c2ccccc2OC32C(=O)Nc3ccccc32)cc1 (configuration not stated),2.2*,18.5*,25.5*,5.3*,·,·,9.9*,9.4*,1.1,8.3*,19.6*,0.9
COc1ccc(-c2csc(Nc3ccccc3)n2)cc1,0.3,5.4,20.6*,7.4*,15.5,·,12.6*,8.2*,·,·,20.1*,1.0
FC(F)(F)c1cc(Cl)c2nc(-c3ccccc3)cn2c1,2.8*,17.8*,19.7*,6.6*,·,34.0,14.8*,7.4*,1.8,17.1*,23.4*,1.1
O=C(/C=C1\OCc2ccccc21)c1ccccc1,1.3*,9.5*,19.4*,5.6*,45.2*,·,7.2*,4.8*,0.9,10.8*,17.1*,0.7
Oc1ccc2[nH]ccc2c1,-1.2,1.1,-1.8,-0.3,·,-1.6,·,·,·,·,·,·
c1ccc2sc(N3CCCCC3)nc2c1,-0.3,1.6,13.3*,7.8*,16.5,48.9*,9.7*,6.5*,·,·,15.3*,0.6
C/C(=N/NC(=O)c1cccs1)c1ccc(N2CCOCC2)cc1,0.2,6.0*,19.8*,4.7*,-0.6,38.1,3.5,1.7,·,·,5.1,0.2
Cc1ccc(NC(=O)c2ccccc2)s1,0.2,6.9*,19.5*,4.5*,·,-21.8,14.9*,10.8*,1.4,8.3*,15.4*,1.0
CC(C)NC(=O)c1ccc2c(c1)nnn2C,-0.6,-0.5,-1.5,-0.5,·,-7.9,·,·,·,·,·,·
CC(C)(C)C1=NN(C(=O)c2ccccc2)C(O)(C(C)(C)C)C1 (configuration not stated),-1.2,-0.7,4.8,0.1,·,·,·,·,·,·,·,·
N#Cc1ccccc1OCC(=O)Nc1ccc2c(c1)OCO2,0.5,1.9,20.3*,5.9*,2.9,65.3*,6.5*,4.0*,·,·,13.3*,0.5

# Bioassay records as filed in PubChem.
